High-throughput results: PubChem, several laboratories
tim10-1 inh = growth inhibitors of tim10-1 mutant yeast, primary screen, luminescence, uHTS; AID 463190, 2010; S. cerevisiae tim10-1 ts strain growth, BacTiter-Glo, 24 h; inhibition, % at 20 µM; actives 2.2% (n = 330,000);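 active = inhibition of at least 40%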;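 also: mutant grown at 25 °C; 0% = DMSO wells with yeast and 100% = wells holding no yeast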
V-ATPase pHluor = regulators of yeast V-ATPase proton pumping, primary screen, pHLuorin cytosolic pH fluorescence; response, % at 10 µM; AID 504577, 2011; actives 0.37% (n = 350,000); S. cerevisiae; in the data active = response mostly above about 7.3%, no sharp cut-off; inactive = mostly below about 5.4%; also: actives read high
TIM10 inh = growth inhibitors of isogenic TIM10 control yeast, primary screen, counter-screen for tim10-1 yeast inhibitor project, luminescence, uHTS; actives 1.4% (n = 330,000); S. cerevisiae TIM10 strain growth, BacTiter-Glo luminescence, 24 h; inhibition, % at 10 µM;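 active = inhibition of 40% or more at the single tested concentration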;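 also: wild-type TIM10 isogenic control strain grown at permissive 25 °C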
tim23-1 inh = growth inhibitors of tim23-1 mutant yeast, primary screen, luminescence, uHTS. S. cerevisiae tim23-1 growth, BacTiter-Glo luminescence, 24 h. inhibition, % at 20 µM. actives 1.3% (n = 330,000);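 active = growth inhibition of the mutant yeast at or above 50%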;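 also: temperature-sensitive mutant grown at 25 °C; plate controls were DMSO-treated mutant yeast for no effect and medium wells lacking yeast for full effect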
NLRP3 yeast inh = NALP3 inflammasome inhibitors in reconstituted yeast, primary screen, luminescence, uHTS; Yeast reconstituted NLRP3/ASC/caspase-1, beta-gal luminescence, 24 h; inhibition, % at 10 µM; actives 0.39% (n = 330,000);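 active = inhibition of 50% or more; inactive = inhibition below 50%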;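 also: plate controls were induced DMSO wells for no effect and uninduced yeast grown without galactose for full effect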
NALP1 inh = NALP1 inflammasome inhibitors in reconstituted yeast, colorimetric, S. cerevisiae, triplicate retest; S. cerevisiae NALP1/ASC/caspase-1 growth, X-gal OD620, 72 h; inhibition, % at 10 µM; actives 0.61% (n = 280,000); AID 2071, 2009; in the data active = inhibition mostly above about 24%, no sharp cut-off; inactive = mostly below about 32%
V-ATPase pH SP = yeast V-ATPase proton pumping modulators, confirmation, S. cerevisiae, pH-sensitive GFP, second cherry-pick | response, % at 10 µM | shares compounds with V-ATPase pHluor | actives 2% (n = 980) | S. cerevisiae pHLuorin cytosolic pH, V-ATPase proton transport; in the data active = response above about 24%;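 also: plate controls were vehicle wells for no effect and positive control wells for full effect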
Numbers without * were called inactive; x = not tested or not shown. Hits are enriched below; roughly 4.2% of the tested compounds scored in any of these assays.

SMILES	tim10-1 inh	V-ATPase pHluor	TIM10 inh	tim23-1 inh	NLRP3 yeast inh	NALP1 inh	V-ATPase pH SP
COc1ccccc1S(=O)(=O)c1ccccc1[N+](=O)[O-]	12.3	5.7	16.7	15.3	-29.8	19.9	x
CS/C(=N\S(=O)(=O)c1cccs1)Nc1ccc(F)c(Cl)c1	21.5	-3.9	1.2	32.6	-13.3	33.0	x
CCN1CCc2c(sc(NC(=O)CN3C(=O)c4ccccc4C3=O)c2C(N)=O)C1	-7.2	-2.1	-4.5	14.3	4.2	17.5	x
CCCCNC(=O)COC(=O)CCC(=O)c1ccc(F)cc1	20.4	2.5	-5.2	5.7	16.1	-32.4	2.4
Cc1nnc(SCc2nc3ccccc3s2)n1-c1ccccc1	17.2	8.3*	10.1	12.5	14.4	4.8	1.9
O=C(CSc1nc(=O)n(CCCN2CCOCC2)c2c1CCCC2)Nc1ccc(F)cc1F	-15.5	6.0*	1.5	-6.2	19.6	x	-0.9
COc1ccc(/C=C/C(=O)N2CCN(c3ccccn3)CC2)cc1OC	3.8	-1.3	-0.8	13.4	15.4	-0.3	x
Cc1nn(-c2ccc(F)cc2)c(C)c1/C=C/C(=O)N1CCNC(=O)C1	-3.1	9.3*	4.1	12.3	12.6	0.8	-0.4
CCCN(CCC)CC(O)COc1ccc2c(c1)OCO2 (configuration not stated)	4.0	8.9*	17.3	5.3	18.0	12.8	-4.2
O=c1[nH]cnc2scc(-c3ccc(-c4ccccc4)cc3)c12	x	-2.8	x	x	x	3.5	x
O=C(O)c1ccc(CS(=O)(=O)Cc2ccccc2F)o1	12.0	9.0*	1.6	-1.5	-3.9	41.5	-0.4
COc1ccccc1C1CCN(C(=O)c2ccccc2)CC1	1.1	1.9	12.5	3.0	4.6	4.5	x
CC1(C)CC[C@]2(C(=O)O)CC[C@]3(CO)C(=CCC4[C@@]5(C)C[C@H](O)[C@H](O)[C@@](C)(C(=O)O)C5CC[C@]43C)[C@@H]2C1 (some centres not stated)	11.2	-2.7	0.9	0.8	8.4	x	x
COc1cc(NC(=O)C2CCCN2S(=O)(=O)c2ccc3c(c2)CC(C)N3C(C)=O)cc(OC)c1 (configuration not stated)	-8.8	8.5*	1.6	3.1	8.9	-4.8	-0.4
CCN(CC)c1ccc(C2C(C(=O)Nc3ccccn3)=C(C)NC3=C2C(=O)CC(C)(C)C3)cc1 (configuration not stated)	6.2	16.6*	8.2	-6.9	-6.3	14.6	-0.6
Clc1ccc2oc(-c3ccccc3)nc2c1	0.8	-3.2	7.1	13.8	-13.4	4.2	x
O=C(CSCc1ccc(F)cc1)N1CCN(c2ccccc2)CC1	30.1	4.2	2.2	21.1	19.7	-4.6	x
C/C(=N\Nc1ccc(Cl)c(C(=O)O)c1)c1ccccn1	-2.5	0.4	-15.5	-3.9	-16.1	-9.7	x
COc1cc(OC)cc(C(=O)NC2CCSc3ccccc32)c1 (configuration not stated)	2.2	-0.1	-3.5	13.3	4.9	-1.9	x
Cc1ccc(C(=O)NNC(=O)CCn2nnc3ccccc32)cc1	-1.5	11.0*	-1.5	-6.3	24.4	-4.7	3.7
COc1ccc2cc(S(=O)(=O)N3CCN(C)CC3)ccc2c1	16.3	12.6*	-16.5	-1.0	16.2	12.4	-1.2
Cc1ccc(C(=O)Nc2nccc(-c3cccs3)n2)cc1	12.2	8.5*	-10.3	1.6	21.7	6.1	2.5
CCOC(=O)c1n[nH]c2ccccc12	-20.1	3.7	-10.2	-3.5	16.7	4.8	-3.9
CC(C)c1ccc(N(CC(=O)NC2CCCC2)C(=O)CCC(=O)Nc2ccccn2)cc1	-20.2	15.1*	13.4	7.5	21.0	4.1	-1.5
Cc1nnn(C23CC4CC(CC(CC(=O)Nc5ccc(C)c(Cl)c5)(C4)C2)C3)n1	30.1	0.5	35.5	44.1	0.9	-22.4	x
SMILES	tim10-1 inh	V-ATPase pHluor	TIM10 inh	tim23-1 inh	NLRP3 yeast inh	NALP1 inh	V-ATPase pH SP
O=C(C=Cc1ccccc1)c1c[nH]c2ccccc2c1=O	x	-1.6	x	x	x	x	x
O=C(NC(=S)NCc1ccccc1)c1ccccc1Br	-3.5	1.6	12.0	43.5	25.5	14.1	x
Cc1cc(C(C)(C)C)cc(S(=O)(=O)Nc2ccc(O)c(C(=O)O)c2)c1C	-0.3	-1.5	-2.6	9.2	-7.0	45.1	x
NNC(=O)CNC(=O)c1cccc(Br)c1	-1.3	25.7*	6.5	-3.7	10.8	3.7	-5.9
O=C(NCCC1=CCCCC1)C1CCCN(S(=O)(=O)c2cccc3cccnc23)C1 (configuration not stated)	23.3	7.3*	16.0	28.5	6.0	-4.7	-0.3
Cc1ccc(N=c2oc3cc(O)ccc3cc2C(N)=O)cc1	9.3	-1.4	-0.4	27.7	8.4	2.4	x
C=C(C)[C@@H]1CC=C(CO)CC1	x	-0.6	x	x	x	x	x
CN(C)N1C(=O)CC(N2CCCC2)C1=O (configuration not stated)	3.3	10.9*	-3.8	5.8	5.0	32.3	1.8
COCCn1c(SCC(=O)NNC(=O)c2ccccc2)nc2ccccc2c1=O	14.2	10.6*	7.6	1.6	-3.2	21.2	-2.3
COc1cccc(CN2C(=O)c3ccccc3S2(=O)=O)c1	0.3	-6.8	-0.3	15.8	8.1	9.4	x
O=C(Nc1ccc2oc(-c3cccnc3)nc2c1)c1ccc(Br)o1	-42.3	6.2	1.4	-22.0	20.4	-11.6	x
NC(=O)c1cc(NC(=O)CCc2nc3ccccc3s2)cc(C(N)=O)c1	4.6	9.6*	-11.5	-0.2	0.3	15.8	3.7
COCCNC(=O)Cn1c(=O)n(Cc2ccco2)c(=O)c2ccccc21	12.3	-3.2	-10.5	3.7	5.6	22.7	x
